Source: ChEMBL document CHEMBL3988442, “University of Dundee, Small-Polar-MMV Screening Library” (2021)
For some assays here: Results with a measured potency or affinity are listed apart.

Legend:
Design in all cases: scale not given: direction of the effect not stated beside the values
[1] = target: Protein translocase subunit SecA (Escherichia coli (strain K12)) (UniProt P10408); assay: Assay to Identify E. coli SecA ATPase Inhibitors; format: functional; settings: 30 µM
[2] = target: T1, Ubiquitin-activating enzyme e1, putative (Leishmania donovani (strain BPK282A1)) (UniProt E9BSI1); assay: Leishmania donovani Ubiquitin Activating Enzyme (LdE1); format: functional; settings: 30 µM
T1 sequence (whole entry): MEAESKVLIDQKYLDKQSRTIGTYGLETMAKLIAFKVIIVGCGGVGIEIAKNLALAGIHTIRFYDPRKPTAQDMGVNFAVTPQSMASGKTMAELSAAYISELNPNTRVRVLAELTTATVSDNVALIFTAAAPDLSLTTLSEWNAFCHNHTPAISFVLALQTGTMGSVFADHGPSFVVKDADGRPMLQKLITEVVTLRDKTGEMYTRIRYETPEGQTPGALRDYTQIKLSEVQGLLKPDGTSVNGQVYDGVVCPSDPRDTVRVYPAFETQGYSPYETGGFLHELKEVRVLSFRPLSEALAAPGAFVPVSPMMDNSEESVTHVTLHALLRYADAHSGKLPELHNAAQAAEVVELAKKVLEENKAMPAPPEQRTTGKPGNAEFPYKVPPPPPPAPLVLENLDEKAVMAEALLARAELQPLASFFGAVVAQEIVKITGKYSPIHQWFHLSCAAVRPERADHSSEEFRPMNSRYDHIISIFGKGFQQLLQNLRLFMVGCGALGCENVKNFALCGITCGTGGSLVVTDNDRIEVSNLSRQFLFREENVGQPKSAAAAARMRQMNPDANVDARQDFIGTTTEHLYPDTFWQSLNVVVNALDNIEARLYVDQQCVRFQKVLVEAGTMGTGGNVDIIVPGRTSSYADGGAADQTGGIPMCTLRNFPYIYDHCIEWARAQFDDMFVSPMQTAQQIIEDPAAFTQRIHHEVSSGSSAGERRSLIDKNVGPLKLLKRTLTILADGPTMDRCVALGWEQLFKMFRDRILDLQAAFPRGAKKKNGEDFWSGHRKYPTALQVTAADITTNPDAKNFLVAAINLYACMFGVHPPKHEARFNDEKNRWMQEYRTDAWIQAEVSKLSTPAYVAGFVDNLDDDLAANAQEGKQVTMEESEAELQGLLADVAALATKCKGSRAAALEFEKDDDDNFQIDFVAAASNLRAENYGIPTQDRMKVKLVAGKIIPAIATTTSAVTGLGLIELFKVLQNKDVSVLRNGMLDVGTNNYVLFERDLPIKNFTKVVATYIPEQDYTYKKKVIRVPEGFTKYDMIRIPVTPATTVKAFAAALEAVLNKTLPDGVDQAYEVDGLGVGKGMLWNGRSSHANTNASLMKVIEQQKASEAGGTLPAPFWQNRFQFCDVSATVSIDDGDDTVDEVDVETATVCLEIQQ

[3] = target: AMP-activated protein kinase, AMPK (Homo sapiens) (UniProt P54646+O43741+P54619+Q9UGJ0+Q9Y478+Q13131+Q9UGI9); assay: AMP-dependent Kinase enzyme assay. An in vitro enzyme assay that detects ADP turnover that is directly proportional to AMPK activity. This uses naive AMPK that is activated during the assay with MK-8722; format: functional; settings: 30 µM
[4] = target: Sialic acid-binding Ig-like lectin 9 (Homo sapiens) (UniProt Q9Y336); assay: Hs-Siglec9 ALPHAscreen SOP 20170721; settings: 10 µM
Trypanosoma cruzi = assay: Trypanosoma cruzi phosphomannomutase and mannose-1-phosphate guanylyltransferase assay; format: functional; settings: 10 µM
[5] = target: T2, Arginase-2, mitochondrial (Homo sapiens) (UniProt P78540); assay: in vitro enzyme assay to detect the production of urea directly proportional to the activity of Arginase II; format: functional; settings: 33.3 µM; further: in the data most compounds retested in dose-response had high values
T2 sequence (whole entry): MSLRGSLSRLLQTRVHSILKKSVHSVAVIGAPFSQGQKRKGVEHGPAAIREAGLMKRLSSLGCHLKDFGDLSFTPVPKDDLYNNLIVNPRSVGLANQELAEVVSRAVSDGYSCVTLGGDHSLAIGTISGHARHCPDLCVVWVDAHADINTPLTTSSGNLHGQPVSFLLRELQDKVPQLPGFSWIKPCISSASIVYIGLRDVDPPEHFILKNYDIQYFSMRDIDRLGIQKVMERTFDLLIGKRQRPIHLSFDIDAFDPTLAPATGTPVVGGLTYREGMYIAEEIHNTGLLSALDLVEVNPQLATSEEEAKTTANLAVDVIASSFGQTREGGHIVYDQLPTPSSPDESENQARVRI

[6] = target: T3, Proteasome subunit beta (Trypanosoma cruzi) (UniProt O96673); assay: Trypanosoma cruzi proteasome chymotrypsin-like activity (TcProtChymo) assay.; further: in the data most compounds retested in dose-response had high values; format: functional; settings: 9.37 µM
T3 sequence (whole entry): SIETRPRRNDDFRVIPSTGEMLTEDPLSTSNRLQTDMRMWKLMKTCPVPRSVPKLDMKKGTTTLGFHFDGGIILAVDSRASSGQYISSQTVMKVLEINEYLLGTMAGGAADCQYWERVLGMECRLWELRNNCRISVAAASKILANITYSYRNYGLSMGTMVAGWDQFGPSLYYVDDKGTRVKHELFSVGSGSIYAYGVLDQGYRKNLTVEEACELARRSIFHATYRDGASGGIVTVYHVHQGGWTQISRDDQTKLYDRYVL

Homo sapiens = organism: Homo sapiens; assay: To identify inhibition of the IFN signalling (Jak-Stat) pathway via expression of an eGFP reporter gene under the control of an IFN-stimulated response element (ISRE) containing MxA promoter.; format: functional; settings: 30 µM
[7] = target: T4, Tyrosyl-tRNA synthetase, putative (Trypanosoma cruzi (strain CL Brener)) (UniProt Q4DSP6); assay: Trypanosoma cruzi tyrosyl tRNA synthetase (TcYRS) _High Tyrosine SOP; format: functional; settings: 30 µM; further: in the data most compounds retested in dose-response had high values
T4 sequence (whole entry): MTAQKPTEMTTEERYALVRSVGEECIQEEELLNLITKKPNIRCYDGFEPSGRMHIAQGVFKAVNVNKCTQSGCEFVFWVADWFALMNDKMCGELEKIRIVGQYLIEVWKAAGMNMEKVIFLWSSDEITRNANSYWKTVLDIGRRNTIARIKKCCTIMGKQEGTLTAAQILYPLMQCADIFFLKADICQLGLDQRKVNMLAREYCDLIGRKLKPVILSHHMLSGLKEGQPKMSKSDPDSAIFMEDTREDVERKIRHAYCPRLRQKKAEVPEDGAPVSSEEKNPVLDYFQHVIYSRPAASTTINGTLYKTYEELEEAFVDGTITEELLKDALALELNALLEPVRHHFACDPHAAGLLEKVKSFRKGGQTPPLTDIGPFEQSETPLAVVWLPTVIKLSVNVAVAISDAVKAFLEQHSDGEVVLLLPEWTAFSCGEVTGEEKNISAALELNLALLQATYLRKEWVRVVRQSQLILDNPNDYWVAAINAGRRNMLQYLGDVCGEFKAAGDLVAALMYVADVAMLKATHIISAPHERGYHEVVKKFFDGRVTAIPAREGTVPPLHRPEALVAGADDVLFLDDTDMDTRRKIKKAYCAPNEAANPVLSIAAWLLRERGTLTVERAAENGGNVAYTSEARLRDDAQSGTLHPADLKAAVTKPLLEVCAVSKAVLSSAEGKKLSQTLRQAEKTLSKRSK

[8] = target: T4, Tyrosyl-tRNA synthetase, putative (Trypanosoma cruzi (strain CL Brener)); assay: Trypanosoma cruzi tyrosyl tRNA synthetase (TcYRS) SOP; format: functional; settings: 30 µM
[9] = target: Chromo domain-containing protein 1 (Saccharomyces cerevisiae (strain ATCC 204508 / S288c) (Baker's yeast)) (UniProt P32657); assay: ScCHD-1 Enzyme Inhibition Assay; format: functional; settings: 30 µM; further: in the data most compounds retested in dose-response had high values
Chromo domain-containing protein 1 (Saccharomyces cerevisiae (strain ATCC 204508 / S288c) (Baker's yeast)), sequence (P32657 whole entry, the tested form may be a part): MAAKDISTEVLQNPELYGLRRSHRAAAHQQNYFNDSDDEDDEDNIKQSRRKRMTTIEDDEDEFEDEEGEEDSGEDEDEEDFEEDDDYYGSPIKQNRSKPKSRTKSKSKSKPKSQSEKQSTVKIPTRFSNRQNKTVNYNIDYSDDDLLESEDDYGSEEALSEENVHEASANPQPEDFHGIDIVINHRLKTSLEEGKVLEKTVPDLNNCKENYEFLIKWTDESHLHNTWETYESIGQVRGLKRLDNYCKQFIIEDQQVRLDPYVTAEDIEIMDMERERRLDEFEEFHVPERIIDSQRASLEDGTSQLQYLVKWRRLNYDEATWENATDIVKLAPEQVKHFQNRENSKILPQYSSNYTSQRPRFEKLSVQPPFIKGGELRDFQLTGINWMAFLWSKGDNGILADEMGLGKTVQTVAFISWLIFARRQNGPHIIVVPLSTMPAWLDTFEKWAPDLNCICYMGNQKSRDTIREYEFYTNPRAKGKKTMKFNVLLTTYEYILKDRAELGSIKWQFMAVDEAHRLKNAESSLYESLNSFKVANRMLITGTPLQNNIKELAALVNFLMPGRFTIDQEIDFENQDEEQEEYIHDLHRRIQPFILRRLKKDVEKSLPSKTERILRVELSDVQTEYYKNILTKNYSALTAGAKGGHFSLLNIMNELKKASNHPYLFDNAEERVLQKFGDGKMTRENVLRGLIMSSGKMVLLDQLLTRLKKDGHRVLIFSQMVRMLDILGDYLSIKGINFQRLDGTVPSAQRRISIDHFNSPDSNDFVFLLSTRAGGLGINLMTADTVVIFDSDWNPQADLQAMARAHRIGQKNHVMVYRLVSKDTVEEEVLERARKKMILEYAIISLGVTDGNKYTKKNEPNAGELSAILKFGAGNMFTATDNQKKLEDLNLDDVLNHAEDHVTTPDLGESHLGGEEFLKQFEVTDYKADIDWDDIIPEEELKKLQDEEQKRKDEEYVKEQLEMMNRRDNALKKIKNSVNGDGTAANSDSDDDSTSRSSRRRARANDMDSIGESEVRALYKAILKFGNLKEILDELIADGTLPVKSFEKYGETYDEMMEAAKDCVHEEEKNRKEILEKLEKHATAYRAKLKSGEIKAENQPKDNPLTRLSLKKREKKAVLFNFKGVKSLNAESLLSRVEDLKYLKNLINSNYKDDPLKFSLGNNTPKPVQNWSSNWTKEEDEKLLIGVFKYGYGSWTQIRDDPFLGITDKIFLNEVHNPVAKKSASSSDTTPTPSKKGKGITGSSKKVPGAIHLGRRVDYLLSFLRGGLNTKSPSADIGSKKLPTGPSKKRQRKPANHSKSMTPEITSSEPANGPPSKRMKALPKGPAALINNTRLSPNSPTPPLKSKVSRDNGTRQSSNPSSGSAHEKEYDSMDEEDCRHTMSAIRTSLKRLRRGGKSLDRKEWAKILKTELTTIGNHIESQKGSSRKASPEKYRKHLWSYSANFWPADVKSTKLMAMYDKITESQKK

Sialic acid-binding Ig-like lectin 9 (Homo sapiens), sequence (Q9Y336 whole entry): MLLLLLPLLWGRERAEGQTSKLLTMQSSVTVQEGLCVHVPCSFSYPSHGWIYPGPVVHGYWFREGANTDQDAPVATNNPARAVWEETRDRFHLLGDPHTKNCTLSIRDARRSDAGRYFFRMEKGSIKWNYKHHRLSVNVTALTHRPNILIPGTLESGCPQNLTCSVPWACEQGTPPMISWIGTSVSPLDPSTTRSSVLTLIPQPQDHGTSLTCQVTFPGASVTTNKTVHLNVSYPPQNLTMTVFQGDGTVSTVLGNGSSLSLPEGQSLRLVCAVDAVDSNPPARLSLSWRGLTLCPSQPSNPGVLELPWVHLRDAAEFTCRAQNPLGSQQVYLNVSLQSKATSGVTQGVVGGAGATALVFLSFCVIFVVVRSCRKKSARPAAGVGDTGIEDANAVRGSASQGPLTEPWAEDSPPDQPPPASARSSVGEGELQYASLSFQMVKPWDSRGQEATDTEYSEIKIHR
Protein translocase subunit SecA (Escherichia coli (strain K12)), sequence (P10408 whole entry): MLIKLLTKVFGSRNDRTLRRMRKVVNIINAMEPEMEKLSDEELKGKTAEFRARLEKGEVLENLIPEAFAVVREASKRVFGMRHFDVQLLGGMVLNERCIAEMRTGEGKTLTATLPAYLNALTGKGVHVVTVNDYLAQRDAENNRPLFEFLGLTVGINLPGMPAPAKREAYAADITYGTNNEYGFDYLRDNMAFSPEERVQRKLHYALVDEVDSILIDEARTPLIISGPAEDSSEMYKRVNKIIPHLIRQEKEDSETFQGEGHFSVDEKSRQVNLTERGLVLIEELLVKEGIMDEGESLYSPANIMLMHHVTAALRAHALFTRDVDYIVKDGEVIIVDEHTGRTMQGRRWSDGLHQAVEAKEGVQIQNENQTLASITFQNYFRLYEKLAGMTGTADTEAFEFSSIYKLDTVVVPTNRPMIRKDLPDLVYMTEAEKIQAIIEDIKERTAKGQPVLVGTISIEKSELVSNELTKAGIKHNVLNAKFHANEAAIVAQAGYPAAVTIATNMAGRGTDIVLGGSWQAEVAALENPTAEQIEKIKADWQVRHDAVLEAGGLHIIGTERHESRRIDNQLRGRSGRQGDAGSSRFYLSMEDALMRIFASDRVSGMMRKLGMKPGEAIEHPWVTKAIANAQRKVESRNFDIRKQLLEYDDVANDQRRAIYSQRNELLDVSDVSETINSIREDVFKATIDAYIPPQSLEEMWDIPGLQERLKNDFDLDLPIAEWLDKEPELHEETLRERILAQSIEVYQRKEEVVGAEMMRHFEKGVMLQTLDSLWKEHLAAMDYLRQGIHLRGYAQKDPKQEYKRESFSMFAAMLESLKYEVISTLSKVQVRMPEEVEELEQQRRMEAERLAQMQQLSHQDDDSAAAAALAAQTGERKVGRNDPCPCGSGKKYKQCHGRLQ

| SMILES | Percent Effect [1] [%] | Percent Effect [2] [%] | Percent Effect [3] [%] | Percent Effect [4] [%] | Percent Effect (Trypanosoma cruzi) [%] | Percent Effect [5] [%] | Percent Effect [6] [%] | Percent Effect (Homo sapiens) [%] | Percent Effect [7] [%] | Percent Effect [8] [%] | Percent Effect [9] [%] |
| --- | --- | --- | --- | --- | --- | --- | --- | --- | --- | --- | --- |
| COc1cccc(OCC(=O)NS(=O)(=O)c2ccc(C)s2)c1 | -3.05 | 15.2 | -2.9 | -5.56 | 5.19 | 5.32 | 10.4 | 15.6 | 2.46 | 16.5 | -4.35 |
| CC(NC(=O)NCC1(N2CCCCC2)CCCCC1)c1nncn1C (configuration not stated) | -6.18 | 18.4 | -2.65 | 0.417 | 1.03 | 0 | -0.931 | 5.56 | 9.36 | 18.5 | -6 |
| Cc1ccoc1C(=O)N1C[C@@H]2[C@@H](C1)OCC(=O)N2Cc1cccnc1 | -4.32 | -15.6 | -0.37 | 0.332 | -2.86 | 3.23 | 2.96 | 19.8 | -27.5 | -47.4 | 5.56 |
| Cc1ccc(N2CCCC(NCc3ccc(C)o3)C2)nn1 (configuration not stated) | -0.735 | 6.33 | 1.51 | -2.46 | 4 | -1.5 | 28.8 | -8.15 | 5.21 | 10.1 | -15.2 |
| Cc1ccc2c(ccn2CCC(=O)O)c1 | -4.82 | 0 | 0.269 | -0.473 | 1.07 | -0.744 | -2.83 | 11.2 | 1.07 | 3.7 | 0.48 |
| CCn1ccnc1CN1CCN(Cc2ccccn2)CC1C (configuration not stated) | 1.15 | 5.41 | -1.29 | 3.52 | -3.91 | 5.42 | 9.04 | 12.7 | 8.91 | 13.4 | 14 |
| Cn1cnc2c(N3CCCC3)nc(C3CCNCC3)cc21 | -0.224 | 13.3 | -2.65 | 0.534 | 0.965 | -48.6 | 9.23 | 1.97 | 3.12 | 20 | -8.26 |
| COc1ccc(CN(C)C(=O)CCc2c(C)nc(C)[nH]c2=O)cc1OC | -2.11 | 6.94 | -3.92 | 5.86 | 5.15 | 0 | 20.2 | -1.63 | 7.37 | 12.8 | -3.31 |
| CC(NC(=O)NCC1(O)CCC1)c1ccc(OCC2CC2)c(F)c1 (configuration not stated) | -6.25 | 10.5 | 0.839 | 9.9 | 1.85 | -24.9 | 10.3 | 14 | 3.19 | 7.79 | -3.31 |
| Cc1ccc([C@]2(O)CC[C@H]3CN(Cc4cccc(Cl)c4Cl)C[C@H]32)nc1 | -2.93 | 12.2 | 12.6 | -9.17 | 1.98 | -0.232 | 17.8 | 51.4 | 9.68 | 16.9 | -15.7 |
| Cc1cc(C)n(C2CCCN(C(=O)c3ccc(NC4CC4)nc3)C2)n1 (configuration not stated) | -6.18 | 7.79 | 5.88 | 2.52 | -4.6 | 1.05 | 7.52 | 16.1 | 4.76 | 9.41 | -13.5 |
| O=C(N1CCCO1)[C@@]12CCO[C@@H]1CCN(Cc1ccccc1)C2 | -2.49 | 2.67 | -2.01 | 8.06 | -4.25 | -22.8 | 6.67 | 0.724 | 4.17 | 10 | -6.13 |
| O=C(NCC(O)c1ccc(F)c(F)c1)c1cccnc1OCC(F)(F)F (configuration not stated) | -4.25 | 19.2 | 10.1 | 8.21 | 7.94 | -2 | 15.8 | 5.47 | 4.17 | 16.1 | -4.84 |
| CN1N=C(C(=O)N2CCCC(CCc3c(F)cccc3F)C2)CCC1=O (configuration not stated) | -4.37 | 2.7 | 0.625 | 7.41 | 1.74 | 0 | 1.21 | 4.11 | 3.7 | 7.32 | -1.23 |
| CN(C)C(=O)c1ccc2c(c1)N(C)C(CC(=O)NCc1ccno1)CO2 (configuration not stated) | -0.872 | 6.94 | -9.68 | 0.254 | 1.85 | 15 | 20.7 | 18.1 | 7.37 | 10.3 | -2.72 |
| Cc1cnn(CC2CCCN2C(=O)CCCc2nc(C)no2)c1 (configuration not stated) | -1.89 | 13.2 | 1.65 | -10.6 | -3.21 | -3.55 | 4.89 | 27.9 | 1.06 | 10.4 | -6.12 |
| CC(Oc1ccccc1C(F)(F)F)C(=O)NCCC(=O)N(C)C (configuration not stated) | -4.14 | 8.11 | -2.52 | 6.01 | 2.93 | 26.2 | 3.47 | -11.3 | 4.95 | 13.4 | -4 |
| O=C(NCC(O)c1ccc(F)c(F)c1)c1cccnc1O (configuration not stated) | -0.608 | 13.7 | 1.02 | 2.28 | -0.198 | -4.39 | 24.9 | 3.44 | 10.4 | 21 | -4.53 |
| N#Cc1ccnc(N2CCN(Cc3cccc(F)c3)CC2)c1 | -3.54 | 18.9 | -3.8 | 19.9 | 4.2 | 3.23 | 9.01 | 4.37 | 4.3 | 16.1 | -8.71 |
| COCC1CN(C(=O)c2cccn2C)Cc2ncnn2C1 (configuration not stated) | -5.41 | 5.2 | 0.668 | 11.3 | 9.34 | 4.14 | 8.32 | 9.25 | -2.15 | 11.1 | 3.71 |
| COc1ncccc1CN1CCn2c(Cn3cncn3)cnc2C1 | -1.73 | 18.7 | 0.535 | -13.2 | -2.76 | 2.1 | 8.19 | -1.48 | 0 | 6.41 | -3.83 |
| Cc1cccc(C(=O)N(C)Cc2cc(Br)cs2)n1 | -6.38 | 5.26 | 7.43 | 4.27 | 4.77 | 0 | 12.8 | -26.6 | 4.25 | 7.79 | 0.914 |
